{"source": "the supplement of paper PMC10849652", "note": "Targets with a hit are over-represented here; the source holds about 8,800 in all. About 0.5% of all pairs of compound and target were hits. A number with no mark means an inactive call.", "data": [{"compound": "CN1CC[C@H](c2c(O)cc(O)c3c(=O)cc(-c4ccccc4Cl)oc23)[C@H](O)C1 [alvocidib]", "assay": "log2 fold change, soluble protein after heating vs DMSO (PISA); higher = thermal stabilisation; K562 lysate, 10 uM; active = over 0.2 and 3.5 SD of the protein, either way, in both replicates (recomputed)", "how_it_was_run": "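Soluble protein was defined as the supernatant remaining after 21,000xg for 90 min, following pooling of heated aliquots and adjustment to 0.5% NP-40 at 4°C. Before that, crude K562 extract at 1 mg/mL protein in PBS pH 7.4 with 1 mM MgCl2 was treated with 10 μM compound for 30 min and heated for 3 min across 48°C-58°C. Quantification used TMTpro 16plex LC-MS/MS with channel sums equalised, and values are log-two fold changes in thermal stability relative to solvent controls from duplicates.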", "values": [{"target": "CEBPZOS (UniProt A8MTT3)", "log2 fold change": -0.063}, {"target": "CDKN1C (UniProt P49918)", "log2 fold change": -0.035}, {"target": "BCKDHB (UniProt P21953)", "sequence (P21953 whole entry, looked up)": "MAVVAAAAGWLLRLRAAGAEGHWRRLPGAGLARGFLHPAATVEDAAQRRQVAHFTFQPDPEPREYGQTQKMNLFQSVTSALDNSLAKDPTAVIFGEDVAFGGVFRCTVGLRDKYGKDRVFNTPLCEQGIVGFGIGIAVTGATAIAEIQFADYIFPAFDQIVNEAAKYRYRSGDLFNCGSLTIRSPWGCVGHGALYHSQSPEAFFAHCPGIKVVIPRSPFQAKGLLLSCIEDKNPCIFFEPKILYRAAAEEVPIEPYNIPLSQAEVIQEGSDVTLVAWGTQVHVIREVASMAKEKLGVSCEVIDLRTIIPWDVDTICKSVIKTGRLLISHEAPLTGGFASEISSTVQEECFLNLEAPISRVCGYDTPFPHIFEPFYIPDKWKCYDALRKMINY", "log2 fold change": 0.062}, {"target": "CD80 (UniProt P33681)", "log2 fold change": 0.071}, {"target": "BNIP1 (UniProt Q12981)", "sequence (Q12981 whole entry, looked up)": "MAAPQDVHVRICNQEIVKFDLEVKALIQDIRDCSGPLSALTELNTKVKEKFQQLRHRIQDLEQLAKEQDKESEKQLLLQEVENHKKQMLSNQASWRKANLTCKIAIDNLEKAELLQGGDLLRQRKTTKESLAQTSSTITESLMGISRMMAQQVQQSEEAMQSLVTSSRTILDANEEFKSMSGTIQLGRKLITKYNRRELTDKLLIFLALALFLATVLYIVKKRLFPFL", "log2 fold change": 0.231}, {"target": "CCNK isoform 4 (UniProt O75909)", "log2 fold change": -0.094}, {"target": "CBX5 (UniProt P45973)", "sequence (P45973 whole entry, looked up)": "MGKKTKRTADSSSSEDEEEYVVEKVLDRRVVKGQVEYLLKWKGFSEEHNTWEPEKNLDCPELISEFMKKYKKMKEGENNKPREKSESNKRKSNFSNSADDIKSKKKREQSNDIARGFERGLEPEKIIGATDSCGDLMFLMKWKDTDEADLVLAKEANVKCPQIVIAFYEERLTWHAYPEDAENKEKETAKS", "log2 fold change": -0.07}, {"target": "BCORL1 isoform 3 (UniProt Q5H9F3)", "log2 fold change": -0.328}, {"target": "C18orf32 (UniProt Q8TCD1)", "log2 fold change": 0.049}, {"target": "CASC1 (UniProt Q6TDU7)", "log2 fold change": -0.023}, {"target": "BRD2 isoform 2 (UniProt P25440)", "log2 fold change": 0.06}, {"target": "CDK5 (UniProt Q00535)", "log2 fold change": "1.07 (active)"}, {"target": "CEP120 (UniProt Q8N960)", "log2 fold change": -0.046}, {"target": "BLOC1S6 (UniProt Q9UL45)", "sequence (Q9UL45 whole entry, looked up)": "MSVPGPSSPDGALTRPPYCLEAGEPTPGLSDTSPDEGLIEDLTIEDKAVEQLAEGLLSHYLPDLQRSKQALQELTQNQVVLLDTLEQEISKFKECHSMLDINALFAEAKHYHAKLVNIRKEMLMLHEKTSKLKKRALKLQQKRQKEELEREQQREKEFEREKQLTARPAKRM", "log2 fold change": -0.028}, {"target": "BMS1 (UniProt Q14692)", "log2 fold change": -0.016}, {"target": "ATR (UniProt Q13535)", "log2 fold change": -0.134}, {"target": "CARNMT1 (UniProt Q8N4J0)", "sequence (Q8N4J0 whole entry, looked up)": "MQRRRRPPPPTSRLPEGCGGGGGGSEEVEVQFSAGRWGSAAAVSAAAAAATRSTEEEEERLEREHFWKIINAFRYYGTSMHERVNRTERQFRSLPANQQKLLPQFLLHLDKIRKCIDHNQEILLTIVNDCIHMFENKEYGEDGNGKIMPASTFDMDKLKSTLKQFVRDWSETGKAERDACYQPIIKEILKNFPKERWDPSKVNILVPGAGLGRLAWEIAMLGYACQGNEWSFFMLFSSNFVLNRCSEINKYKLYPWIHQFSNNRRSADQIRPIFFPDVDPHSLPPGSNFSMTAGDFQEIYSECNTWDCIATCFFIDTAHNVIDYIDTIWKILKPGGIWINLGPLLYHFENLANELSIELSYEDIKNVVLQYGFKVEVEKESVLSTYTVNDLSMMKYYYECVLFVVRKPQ", "log2 fold change": -0.167}, {"target": "CDC7 (UniProt O00311)", "log2 fold change": -0.081}, {"target": "CARD11 (UniProt Q9BXL7)", "log2 fold change": 0.073}, {"target": "BRAF (UniProt P15056)", "log2 fold change": -0.019}, {"target": "BRD4 (UniProt O60885)", "log2 fold change": -0.003}, {"target": "CAPNS1 (UniProt P04632)", "log2 fold change": 0.021}, {"target": "CDC25C (UniProt P30307)", "log2 fold change": 0.022}, {"target": "CASC4 (UniProt Q6P4E1)", "sequence (Q6P4E1 whole entry, looked up)": "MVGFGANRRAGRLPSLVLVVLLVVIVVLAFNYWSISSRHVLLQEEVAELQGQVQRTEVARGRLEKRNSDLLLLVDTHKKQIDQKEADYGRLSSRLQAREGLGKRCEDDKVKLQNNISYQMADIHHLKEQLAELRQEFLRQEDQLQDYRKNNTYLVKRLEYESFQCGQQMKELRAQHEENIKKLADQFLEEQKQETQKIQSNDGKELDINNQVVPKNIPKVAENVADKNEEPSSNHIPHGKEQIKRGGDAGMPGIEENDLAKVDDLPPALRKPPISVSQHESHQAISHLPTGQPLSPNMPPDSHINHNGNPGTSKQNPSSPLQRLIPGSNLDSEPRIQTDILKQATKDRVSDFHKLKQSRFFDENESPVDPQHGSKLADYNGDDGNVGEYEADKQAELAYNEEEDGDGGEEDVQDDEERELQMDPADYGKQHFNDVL", "log2 fold change": -0.03}, {"target": "CCNB1 (UniProt P14635)", "sequence (P14635 whole entry, looked up)": "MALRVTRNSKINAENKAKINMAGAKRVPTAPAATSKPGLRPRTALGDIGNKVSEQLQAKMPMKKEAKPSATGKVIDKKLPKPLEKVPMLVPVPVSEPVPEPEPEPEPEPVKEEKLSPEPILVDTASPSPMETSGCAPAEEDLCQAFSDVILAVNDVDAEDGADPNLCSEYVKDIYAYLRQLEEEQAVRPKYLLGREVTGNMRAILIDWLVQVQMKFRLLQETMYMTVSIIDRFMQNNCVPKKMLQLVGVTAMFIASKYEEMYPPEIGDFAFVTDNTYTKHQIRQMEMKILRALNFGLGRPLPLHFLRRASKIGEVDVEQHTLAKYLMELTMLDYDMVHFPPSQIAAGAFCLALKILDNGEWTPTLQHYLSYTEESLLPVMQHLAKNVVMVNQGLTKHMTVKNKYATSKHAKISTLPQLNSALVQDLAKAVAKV", "log2 fold change": -0.015}, {"target": "BTAF1 (UniProt O14981)", "log2 fold change": -0.001}, {"target": "CCDC51 (UniProt Q96ER9)", "log2 fold change": 0.127}, {"target": "ATM (UniProt Q13315)", "log2 fold change": -0.048}, {"target": "CDC42BPA isoform 6 (UniProt Q5VT25)", "sequence (Q5VT25 whole entry, looked up)": "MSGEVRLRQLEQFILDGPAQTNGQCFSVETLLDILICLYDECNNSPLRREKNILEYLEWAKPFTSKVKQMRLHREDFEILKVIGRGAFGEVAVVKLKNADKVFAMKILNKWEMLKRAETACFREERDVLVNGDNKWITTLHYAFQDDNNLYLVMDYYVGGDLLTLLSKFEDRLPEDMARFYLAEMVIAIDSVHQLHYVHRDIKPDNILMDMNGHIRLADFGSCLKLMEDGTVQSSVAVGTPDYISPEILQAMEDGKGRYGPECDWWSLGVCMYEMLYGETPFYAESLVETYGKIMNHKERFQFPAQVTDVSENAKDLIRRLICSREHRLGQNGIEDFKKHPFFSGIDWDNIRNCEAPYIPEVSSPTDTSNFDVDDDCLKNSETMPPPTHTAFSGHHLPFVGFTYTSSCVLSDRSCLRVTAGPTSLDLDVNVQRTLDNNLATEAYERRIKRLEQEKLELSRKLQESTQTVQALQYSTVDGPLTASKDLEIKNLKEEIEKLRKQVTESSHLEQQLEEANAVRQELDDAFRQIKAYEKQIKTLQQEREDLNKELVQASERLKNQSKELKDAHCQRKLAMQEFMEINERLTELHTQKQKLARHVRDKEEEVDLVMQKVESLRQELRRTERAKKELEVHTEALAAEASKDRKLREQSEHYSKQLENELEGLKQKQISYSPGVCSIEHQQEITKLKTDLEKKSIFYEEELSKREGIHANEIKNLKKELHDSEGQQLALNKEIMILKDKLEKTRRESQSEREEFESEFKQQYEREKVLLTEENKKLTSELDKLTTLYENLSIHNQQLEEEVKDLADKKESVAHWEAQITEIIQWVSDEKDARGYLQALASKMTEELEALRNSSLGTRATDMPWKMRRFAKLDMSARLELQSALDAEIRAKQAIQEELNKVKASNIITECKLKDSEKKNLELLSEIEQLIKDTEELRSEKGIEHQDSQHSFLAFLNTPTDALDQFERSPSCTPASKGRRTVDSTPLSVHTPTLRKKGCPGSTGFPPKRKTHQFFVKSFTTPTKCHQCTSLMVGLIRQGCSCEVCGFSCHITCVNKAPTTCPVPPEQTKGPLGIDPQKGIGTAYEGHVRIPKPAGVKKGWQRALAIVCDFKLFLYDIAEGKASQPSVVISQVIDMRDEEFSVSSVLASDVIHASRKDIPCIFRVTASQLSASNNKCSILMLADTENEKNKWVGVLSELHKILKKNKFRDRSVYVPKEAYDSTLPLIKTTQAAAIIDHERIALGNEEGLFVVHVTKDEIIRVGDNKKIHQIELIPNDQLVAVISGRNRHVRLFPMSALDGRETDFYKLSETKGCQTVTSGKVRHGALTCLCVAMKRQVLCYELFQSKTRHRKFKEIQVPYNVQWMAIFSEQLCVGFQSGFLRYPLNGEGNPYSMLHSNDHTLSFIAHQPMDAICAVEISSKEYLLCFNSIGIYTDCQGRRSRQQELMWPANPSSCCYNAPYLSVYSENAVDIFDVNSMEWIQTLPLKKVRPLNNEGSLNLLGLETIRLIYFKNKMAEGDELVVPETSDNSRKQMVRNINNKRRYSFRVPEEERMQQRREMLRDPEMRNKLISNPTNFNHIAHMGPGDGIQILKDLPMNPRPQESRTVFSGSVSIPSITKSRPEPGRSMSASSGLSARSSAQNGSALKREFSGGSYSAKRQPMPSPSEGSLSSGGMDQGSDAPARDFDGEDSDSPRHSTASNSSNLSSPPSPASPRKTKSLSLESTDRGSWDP", "log2 fold change": -0.099}, {"target": "CDK11B (UniProt P21127)", "log2 fold change": "0.273 (active)"}, {"target": "CENPQ (UniProt Q7L2Z9)", "log2 fold change": -0.122}, {"target": "CEPT1 (UniProt Q9Y6K0)", "log2 fold change": -0.012}, {"target": "CD63 (UniProt P08962)", "log2 fold change": -0.184}, {"target": "CHAC2 (UniProt Q8WUX2)", "log2 fold change": 0.223}, {"target": "C3 (UniProt P01024)", "log2 fold change": -0.027}, {"target": "CHCHD4 isoform 2 (UniProt Q8N4Q1)", "log2 fold change": -0.145}, {"target": "CHD1L (UniProt Q86WJ1)", "log2 fold change": 0.012}, {"target": "CCDC22 (UniProt O60826)", "log2 fold change": 0.024}, {"target": "C2CD5 isoform 3 (UniProt Q86YS7)", "sequence (Q86YS7 whole entry, looked up)": "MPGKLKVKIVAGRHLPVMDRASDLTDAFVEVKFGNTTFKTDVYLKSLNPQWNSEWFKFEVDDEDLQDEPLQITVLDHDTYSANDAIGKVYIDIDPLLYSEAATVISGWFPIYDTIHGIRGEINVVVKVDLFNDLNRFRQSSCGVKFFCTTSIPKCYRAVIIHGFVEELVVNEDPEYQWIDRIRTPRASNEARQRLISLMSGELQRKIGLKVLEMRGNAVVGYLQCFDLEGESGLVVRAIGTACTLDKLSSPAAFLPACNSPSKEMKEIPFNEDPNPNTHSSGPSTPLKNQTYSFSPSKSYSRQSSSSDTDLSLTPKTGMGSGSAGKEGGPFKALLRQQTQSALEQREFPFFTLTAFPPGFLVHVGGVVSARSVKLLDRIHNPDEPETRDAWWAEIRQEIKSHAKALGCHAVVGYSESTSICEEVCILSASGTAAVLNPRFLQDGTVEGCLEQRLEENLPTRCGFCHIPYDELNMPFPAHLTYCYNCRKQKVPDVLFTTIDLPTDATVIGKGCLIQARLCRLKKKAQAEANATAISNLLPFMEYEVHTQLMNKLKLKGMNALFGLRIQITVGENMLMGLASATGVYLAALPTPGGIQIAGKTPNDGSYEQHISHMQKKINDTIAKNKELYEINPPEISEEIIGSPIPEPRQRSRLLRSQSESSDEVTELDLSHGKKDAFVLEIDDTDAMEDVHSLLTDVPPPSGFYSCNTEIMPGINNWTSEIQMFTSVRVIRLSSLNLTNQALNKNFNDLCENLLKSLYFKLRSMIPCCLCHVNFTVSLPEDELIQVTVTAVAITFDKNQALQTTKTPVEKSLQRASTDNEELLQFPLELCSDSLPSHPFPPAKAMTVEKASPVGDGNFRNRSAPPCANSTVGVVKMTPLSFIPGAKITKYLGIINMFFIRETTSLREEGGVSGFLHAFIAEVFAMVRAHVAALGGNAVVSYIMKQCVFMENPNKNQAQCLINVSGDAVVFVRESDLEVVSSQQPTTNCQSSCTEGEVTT", "log2 fold change": -0.157}]}]}
